Data from PubChem BioAssay (NCI).
This is part of a sample that, as a whole, favours compounds with a hit. Of some 79,000 tested, about 15% had one in any assay. Cut-off read from the data, not from the text of the source: active = growth inhibition above about 70%; inactive = the rest.

Columns and labels:
[1] = NCI Yeast Anticancer Drug Screen. Data for the rad52 strain (AID 147);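 note: 0% = growth of vehicle-treated control cultures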; settings: S. cerevisiae rad52 mutant growth inhibition, hits give high values
In short: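 Here a repair-compromised yeast strain receives each compound; its growth is then quantified and normalised to vehicle-only controls.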

[2] = NCI Yeast Anticancer Drug Screen. Data for the wt1 strain (AID 149);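 note: 0% = growth of vehicle-treated wt1 cultures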; settings: S. cerevisiae wt1 strain (SPY 50644) growth inhibition, hits give high values
In short: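 Measured: growth of wt1 yeast under compound versus vehicle treatment, reported as inhibition.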

[3] = NCI Yeast Anticancer Drug Screen. Data for the rad50EPP+ strain (AID 151);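 note: 0% = growth of vehicle-treated control cultures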; settings: S. cerevisiae rad50 mutant strain, hits give high values
In short: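 Read-out is yeast growth inhibition relative to vehicle; cells used were the rad50EPP+ strain.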

[4] = NCI Yeast Anticancer Drug Screen. Data for the mgt1 strain (AID 153); settings: S. cerevisiae mgt1 mutant growth inhibition, hits give high values
In short: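 Measured: inhibition of mgt1 yeast growth by compound, normalized to vehicle-treated cultures.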

[5] = NCI Yeast Anticancer Drug Screen. Data for the rad50 strain (AID 155);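 note: 0% = growth of vehicle-only cultures of the same strain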; settings: S. cerevisiae rad50 strain growth inhibition, hits give high values
In short: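 Growth of the mutant yeast was measured after compound exposure and referenced to vehicle-treated cultures.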

[6] = NCI Yeast Anticancer Drug Screen. Data for the mec2-1 strain (AID 157); settings: S. cerevisiae mec2-1 strain, hits give high values
In short: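 Using mec2-1 yeast: add compound, measure growth, express inhibition versus vehicle-treated cultures.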

[7] = NCI Yeast Anticancer Drug Screen. Data for the rad14 strain (AID 159);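 note: 0% = growth of vehicle-treated control cultures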; settings: S. cerevisiae rad14 strain growth inhibition, hits give high values
In short: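 Here, inhibition of yeast growth was measured after compound exposure, using a strain with a genetic defect in DNA damage repair and vehicle-treated cultures as the reference.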

[8] = NCI Yeast Anticancer Drug Screen. Data for the sgs1 mgt1 strain (AID 161);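 note: 0% = growth of cultures given vehicle only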; settings: S. cerevisiae sgs1 mgt1 strain, hits give high values
In short: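 Growth of a repair-deficient yeast mutant was monitored after compound treatment and expressed as inhibition relative to vehicle-treated cultures.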

[9] = NCI Yeast Anticancer Drug Screen. Data for the CLN2oe strain (AID 163);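 note: 0% = growth of vehicle-only control cultures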; settings: S. cerevisiae CLN2oe strain, hits give high values
In short: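 Whole-cell yeast growth assay. A strain engineered for altered cell-cycle control received compound, and inhibition relative to vehicle-treated cultures was recorded.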

[10] = NCI Yeast Anticancer Drug Screen. Data for the cln2 rad14 strain (AID 165);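 note: 0% = growth equal to vehicle treated cultures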; settings: S. cerevisiae cln2 rad14 strain, hits give high values
In short: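 Yeast strain cln2 rad14, bearing defects in cell cycle control and DNA repair, serves as the test system; values reflect growth inhibition compared with vehicle.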

[11] = NCI Yeast Anticancer Drug Screen. Data for the bub3 strain (AID 167); settings: S. cerevisiae bub3 mutant strain, hits give high values
In short: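 Whole-cell yeast assay. The mutant strain was incubated with compounds, and growth inhibition was determined by comparison with vehicle-treated cells.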

[12] = NCI Yeast Anticancer Drug Screen. Data for the wt2 strain (AID 169);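 note: 0% = growth of vehicle-treated yeast cultures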; settings: S. cerevisiae wt2 strain growth inhibition, hits give high values
In short: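 Treated yeast vs. vehicle-treated yeast: growth inhibition determined.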

[13] = NCI Yeast Anticancer Drug Screen. Data for the mlh1 strain (AID 171);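 note: 0% = growth of vehicle-treated control cultures of the same strain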; settings: S. cerevisiae mlh1 strain growth inhibition, hits give high values
In short: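 A yeast strain with a defined genetic lesion serves as the test organism. Cultures receive compound or vehicle, and growth is measured.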

[14] = NCI Yeast Anticancer Drug Screen. Data for the sgs1 strain (AID 173);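 note: 0% = growth of vehicle-only control cultures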; settings: S. cerevisiae sgs1 mutant, hits give high values
In short: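 A genetically defined yeast mutant is incubated with the test compound, and its growth is compared to that of the same strain given vehicle.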

[15] = NCI Yeast Anticancer Drug Screen. Data for the mlh1 rad18 strain (AID 175); settings: S. cerevisiae mlh1 rad18 strain growth inhibition, hits give high values
In short: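 Steps: expose repair-defective yeast to compound; measure growth; express inhibition against vehicle-treated controls.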

[16] = NCI Yeast Anticancer Drug Screen. Data for the rad18 strain (AID 177); settings: S. cerevisiae rad18 mutant growth inhibition, hits give high values
In short: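 Measured value is growth inhibition of a yeast strain bearing a DNA repair alteration, referenced to vehicle-treated cells.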

[17] = at 5.0 µM (retest, dose inferred, filed as 0.5)
[18] = at 50.0 µM (retest, dose inferred, filed as 5.0)

Measured: growth inhibition

CN(C)CCNC(=Cc1ccc2ccccc2[n+]1C)NCCN(C)C
inactive: [1]; at 1.2 µM 0% | [1]; at 3.7 µM 0% | [1]; at 11.0 µM 0% | [1]; at 33.0 µM -1% | [1]; at 100.0 µM -2% | [2]; at 1.2 µM 0% | [2]; at 3.7 µM -2% | [2]; at 11.0 µM -2% | [2]; at 33.0 µM -1% | [2]; at 100.0 µM 0% | [3]; at 1.2 µM -2% | [3]; at 3.7 µM 0% | [3]; at 11.0 µM 1% | [3]; at 33.0 µM 3% | [3]; at 100.0 µM 2% | [4]; at 1.2 µM 0% | [4]; at 3.7 µM 0% | [4]; at 11.0 µM -3% | [4]; at 33.0 µM -1% | [4]; at 100.0 µM -1% | [5]; at 1.2 µM 1% | [5]; at 3.7 µM 1% | [5]; [17] -1% | [5]; at 11.0 µM 1% | [5]; at 33.0 µM 2% | [5]; [18] 2% | [5]; at 50.0 µM 24.2% | [5]; at 100.0 µM 1% | [6]; at 1.2 µM -5% | [6]; at 3.7 µM 0% | [6]; [17] 0% | [6]; at 11.0 µM 3% | [6]; at 33.0 µM 1% | [6]; [18] 2% | [6]; at 50.0 µM 19.6% | [6]; at 100.0 µM 1% | [7]; at 1.2 µM -2% | [7]; at 3.7 µM -1% | [7]; at 11.0 µM -2% | [7]; at 33.0 µM -3% | [7]; at 100.0 µM -2% | [8]; [17] -12% | [8]; [18] -13% | [8]; at 50.0 µM 19.4% | [9]; at 1.2 µM -3% | [9]; at 3.7 µM 0% | [9]; at 11.0 µM 0% | [9]; at 33.0 µM 4% | [9]; at 100.0 µM -1% | [10]; [17] 1% | [10]; [18] 8% | [10]; at 50.0 µM -2.95% | [11]; at 1.2 µM 2% | [11]; at 3.7 µM -3% | [11]; [17] -3% | [11]; at 11.0 µM 0% | [11]; at 33.0 µM -9% | [11]; [18] -2% | [11]; at 50.0 µM -4.65% | [11]; at 100.0 µM -5% | [12]; at 1.2 µM -2% | [12]; at 3.7 µM -3% | [12]; at 11.0 µM -2% | [12]; at 33.0 µM -2% | [12]; at 100.0 µM 0% | [13]; at 1.2 µM 0% | [13]; at 3.7 µM -2% | [13]; at 11.0 µM 1% | [13]; at 33.0 µM 0% | [13]; at 100.0 µM 0% | [14]; at 1.2 µM 0% | [14]; at 3.7 µM 0% | [14]; at 11.0 µM 0% | [14]; at 33.0 µM 0% | [14]; at 100.0 µM 1% | [15]; [17] -4% | [15]; [18] 47% | [15]; at 50.0 µM 34% | [16]; at 1.2 µM -2% | [16]; at 3.7 µM -4% | [16]; at 11.0 µM 0% | [16]; at 33.0 µM -2% | [16]; at 100.0 µM -1%
